Not all results are given here.
aSyn UTR act: Activators via SNCA 5'UTR binding, MLPCN; alpha-synuclein 5'UTR reporter, activators screen; activity score, % (tested at 7.5 µM), hits read low; actives 7.1% (n = 300,000); in the data active = activity score below about -60%
A number is an active result.

CCOc1ccc2nc(NC(=O)CSc3nc(SC)ns3)sc2c1 was read as aSyn UTR act -167.
For CCOC(=O)c1c(C)[nH]c(N=Nc2ccc(C)cc2C)c1C the results were aSyn UTR act -106.
For O=c1oc2ccccc2c2oc3cc(O)c(O)cc3c12 the results were aSyn UTR act -83.
CN(C(=O)c1cc(-c2ccccc2)on1)C1CCCCC1 was read as aSyn UTR act -188.
For Cc1ccc2oc(-c3ccco3)nc2c1 the results were aSyn UTR act -137.
`Clc1ccc(Cl)c(OCc2cc(-c3ccccc3Cl)on2)c1` gave aSyn UTR act -155.
For Cc1cc(F)ccc1NC(=O)Nc1ccc2c(c1)OCO2 the results were aSyn UTR act -71.8.
COc1ccc2cc(C(=O)NCCc3ccccc3)[nH]c2c1 was read as aSyn UTR act -172.1.
Screening COc1ccc(C2OC3=C(Nc4cc(C)c(C)cc4N3)C2=O)cc1 (stereo not drawn) returned aSyn UTR act -98.
`Cc1ccc(NC(=O)c2oc3ccccc3c2NC(=O)C2CCCO2)cc1C` (stereo not drawn) gave aSyn UTR act -168.8.
Screening C=C(CC)C(=O)c1ccc(OCC(=O)O)c(Cl)c1Cl returned aSyn UTR act -67.
`Cc1ccccc1OCC(=O)NC1=NCCS1` gave aSyn UTR act -77.
For CC(=O)c1ccc(OCc2cc(C(=O)NC(C)c3cnn(C)c3)no2)cc1 (stereo not drawn) the results were aSyn UTR act -86.7.
COc1cccc(/C=N/Nc2cc(Cl)nc(C)n2)c1O was read as aSyn UTR act -100.
Screening Cc1sc2ncnc(Sc3ccccc3C(=O)Nc3ccc(Br)cc3)c2c1C returned aSyn UTR act -86.
N#C/C(C(=O)c1ccccc1)=C1/CCCCCN1 was read as aSyn UTR act -112.9.
Cc1ccc2oc(C(=O)Nc3nonc3C)c(C)c2c1 was read as aSyn UTR act -106.3.
O=C(c1cn(-c2ccc(Cl)c(Cl)c2)nn1)C1CC1 was read as aSyn UTR act -107.
Screening O=C(Nc1cccc(F)c1)Nc1ccccn1 returned aSyn UTR act -153.
For O=C(COC(=O)c1cccs1)c1ccc2ccccc2c1 the results were aSyn UTR act -121.
`Cc1cc(C)n2ncc(/C(N)=N/OC(=O)c3ccccc3F)c2n1` gave aSyn UTR act -100.1.
COc1cc2ccccc2cc1C(=O)Nc1ccc(C)cc1 was read as aSyn UTR act -185.8.
O=C(Nc1cccc(O)c1)c1ccc([N+](=O)[O-])cc1Cl was read as aSyn UTR act -86.1.
Screening CCOC(=O)CCS(=O)(=O)c1nc(-c2ccccc2)cc(C(F)(F)F)n1 returned aSyn UTR act -129.3.
For CC(C)C(=O)OCC(=O)Nc1ccc(N=Nc2ccccc2)cc1 the results were aSyn UTR act -186.4.
`CCC(C)Nc1nc(N)c([N+](=O)[O-])c(NCc2ccccc2)n1` (stereo not drawn) gave aSyn UTR act inactive.
Screening Cc1ccc2ncc(NC(=O)c3ccc(F)cc3)c(=O)n2c1 returned aSyn UTR act -139.
For CCc1ccc(NC(=O)NCCCN2CCCC2=O)cc1 the results were aSyn UTR act -65.2.
`Fc1ccc(SCCc2ccccn2)cc1` gave aSyn UTR act -97.
CN(C)CCN(C(=O)c1ccc2c(c1)CCCC2)c1nc2cc3c(cc2s1)OCCO3 was read as aSyn UTR act -75.
CCOc1cc(CNc2ccc(N3CCCC3)cc2)cc(Cl)c1OC was read as aSyn UTR act -67.0.
COc1ccc(C(=O)Cc2ccc(F)cc2)c(OC)c1 was read as aSyn UTR act -117.
For Cc1cccc(-n2ncc3c(NCc4ccccn4)ncnc32)c1 the results were aSyn UTR act -113.1.
`CCOC(=O)c1[nH]c2ccccc2c1NC(=S)Nc1cc(C)ccc1C` gave aSyn UTR act -87.9.
Screening Cc1ccc2nc(N(CCCN(C)C)C(=O)c3cc(-c4cccs4)nc4ccccc34)sc2c1 returned aSyn UTR act inactive.
O=C(N/N=C/C(Cl)=C\c1ccccc1)c1cccs1 was read as aSyn UTR act -92.0.
CC(C)(C)c1cc(NC(=O)c2cccs2)no1 was read as aSyn UTR act -77.
Screening COc1ccc(-c2cc(C(=O)N3CCCCCC3)no2)cc1OC returned aSyn UTR act -124.
Screening CCCn1nnc(NC(=O)c2ccc(OC)cc2)n1 returned aSyn UTR act -121.4.
For COc1ccc(-c2csc(N(C)C(=O)c3ccco3)n2)cc1 the results were aSyn UTR act -182.
Screening O=C(Cc1nc2ccccc2[nH]1)c1ccc(Br)cc1 returned aSyn UTR act -190.
O=Cc1sc(Nc2ccccc2)nc1Cl was read as aSyn UTR act -117.
O=C(Nc1nc2ccccc2[nH]1)C1CCC1 was read as aSyn UTR act -103.7.
For CC(=O)c1ccc(N(C(=O)Cc2c[nH]c3ccccc23)C(C(=O)NC2CCCCC2)c2cccs2)cc1 (stereo not drawn) the results were aSyn UTR act -83.7.
`Cc1[nH]c2ccccc2c1C(=O)CN1C(=O)NC2(CC(C)CC(C)(C)C2)C1=O` (stereo not drawn) gave aSyn UTR act inactive.

Source: PubChem (Broad Institute)
